Most compounds without a hit are left out; they make up all but 2.8% or so of the library.
Pol eta inh-1: qHTS for Inhibitors of Polymerase Eta; Potency, µM (doses to about 114 µM), for inactives: top-dose activity change, negative = inhibition, actives largely listed as inhibitors; DNA polymerase eta (Homo sapiens), Q9Y253; 1.2% of 390,000 active; recombinant Pol eta, fluorescent DNA replication assay; note: potency is the fitted concentration of half-maximal effect; % is set by controls: 0 for no effect and ±100 for the full control effect
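Pol eta (10 nM) was preincubated with compounds for 15 min at room temperature, after which fluorescent replication substrate (50 nM final) was added to start the reaction. Fluorescence was read kinetically at 0 and 10 min.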
PI5P4Ka inh: qHTS for Inhibitors of phosphatidylinositol 5-phosphate 4-kinase (PI5P4K); 1.2% of 330,000 active; PI5P4Kalpha enzyme, ADP-Glo luminescence, 60 min; hits give low values; max response, %; active = max response of -50% or lower; inconclusive = between -30% and -50%; inactive = -30% or higher; note: value at the top dose of about 77 µM; % is set by controls: 0 for no effect and ±100 for the full control effect
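Controls without substrate or without enzyme flank wells where PI5P4Kalpha converts substrate using 5 microM ATP (final). Incubation lasts 60 minutes at room temperature; ADP formed is read by ADP-Glo luminescence.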
Pol iota inh: qHTS for Inhibitors of Polymerase Iota | DNA polymerase iota (Homo sapiens), Q9UNA4 | Pol iota fluorescent replication assay, 10 min | Potency, µM (titrated, usually from 115 µM), for the others: at the top dose activity, negative = inhibition, usual class: inhibitors | 1% of 390,000 active | AID 588590, 2011; note: potency is the fitted concentration of half-maximal effect
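Fluorescent replication assay read twice, at 0 min and 10 min after adding 50 nM (final) substrate. Enzyme (10 nM) and compounds were first incubated 15 min at room temperature; enzyme-free buffer wells were negative controls.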
Pol kappa inh-1: qHTS for Inhibitors of Polymerase Kappa; DNA polymerase kappa (Homo sapiens), Q9UBT6; purified Pol kappa, fluorescent DNA synthesis assay, 10 min; Potency, µM (titrated, usually from 107 µM), inactives show at the highest dose activity, negative = inhibition, hits mostly inhibitors; 0.53% of 400,000 active; AID 588579, 2011; note: potency is the fitted concentration of half-maximal effect; % is set by controls: 0 for no effect and ±100 for the full control effect
Target sequence (Q9UBT6 whole entry, looked up): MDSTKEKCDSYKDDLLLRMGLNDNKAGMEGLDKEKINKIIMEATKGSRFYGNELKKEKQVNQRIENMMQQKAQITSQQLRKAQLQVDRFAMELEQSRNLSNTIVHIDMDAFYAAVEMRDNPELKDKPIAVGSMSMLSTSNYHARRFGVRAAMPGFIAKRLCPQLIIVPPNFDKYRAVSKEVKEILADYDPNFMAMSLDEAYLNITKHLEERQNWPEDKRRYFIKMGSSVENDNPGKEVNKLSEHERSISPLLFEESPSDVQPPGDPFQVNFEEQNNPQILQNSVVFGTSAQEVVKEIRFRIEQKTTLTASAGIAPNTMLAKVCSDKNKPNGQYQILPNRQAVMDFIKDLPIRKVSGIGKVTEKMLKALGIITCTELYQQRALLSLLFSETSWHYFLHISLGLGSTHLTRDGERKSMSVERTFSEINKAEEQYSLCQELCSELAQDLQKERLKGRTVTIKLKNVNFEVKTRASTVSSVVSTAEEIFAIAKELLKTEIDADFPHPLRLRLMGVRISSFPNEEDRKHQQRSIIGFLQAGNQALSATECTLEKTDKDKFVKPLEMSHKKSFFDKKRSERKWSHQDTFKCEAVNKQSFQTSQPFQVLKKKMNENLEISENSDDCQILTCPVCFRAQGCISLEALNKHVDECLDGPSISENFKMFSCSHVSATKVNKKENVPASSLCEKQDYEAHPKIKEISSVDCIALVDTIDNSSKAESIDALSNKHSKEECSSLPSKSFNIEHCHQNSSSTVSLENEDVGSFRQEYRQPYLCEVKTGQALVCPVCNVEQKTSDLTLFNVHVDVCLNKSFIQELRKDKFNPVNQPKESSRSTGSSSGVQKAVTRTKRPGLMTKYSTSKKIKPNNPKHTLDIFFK
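Enzyme at 10 nM met test compounds for 15 min at room temperature. Substrate addition (50 nM final) began the reaction, which was monitored by fluorescence at 0 and 10 min.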
WRN inhibitor: qHTS for Inhibitors of WRN Helicase | Potency, µM (highest dose often 114 µM), inactives show top-dose activity change, negative = inhibition, usual class: inhibitors | Bifunctional 3'-5' exonuclease/ATP-dependent helicase WRN (Homo sapiens), Q14191 | WRN helicase unwinding, fluorescent forked duplex, kinetic | 0.46% of 360,000 active; note: potency is the fitted concentration of half-maximal effect; % is set by controls: 0 for no effect and ±100 for the full control effect; nearly all actives have a fitted effect of over 55% in size
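WRN at 20 nM final was preincubated with compound for 15 min at room temperature; reaction started with 100 nM forked duplex oligonucleotide carrying fluorophore and quencher plus 2 mM ATP (final). Unwinding followed kinetically by red fluorescence (ex 525/em 598 nm).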
Pol beta inh: qHTS Assay for Inhibitors of DNA Polymerase Beta; 1.3% of 340,000 active; Pol beta primer extension/strand displacement, fluorescence kinetic; Potency, µM (doses to about 114 µM), without a hit: at the top dose activity change, negative = inhibition, hits mostly inhibitors; note: potency is the fitted concentration of half-maximal effect; % is set by controls: 0 for no effect and ±100 for the full control effect
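Preincubation: enzyme (10 nM) with compound, 15 min, RT. Reaction: substrate added to 50 nM final. Reads: 0 and 10 min. Analysis: normalized, Hill fit.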
GALK confirm: Confirmation Assay for Inhibitors of Human Galactokinase (GALK); shares compounds with Pol eta inh-1; purified GALK, Kinase-Glo ATP depletion luminescence; Potency, µM (titrated, usually from 115 µM), for the others: at the highest dose activity, negative = inhibition, usual class: inhibitors; 70% of 150 active
GALK redox cs: Confirmatory Assay for Inhibitors of Human Galactokinase (GALK): Phenol-HRP redox assay counterscreen; shares compounds with Pol eta inh-1; Phenol red-HRP H2O2 redox cycling, absorbance 600 nm; Potency, µM (doses to about 115 µM), for the others: top-dose activity change, negative = H2O2 signal, actives largely listed as inhibitors; 40% of 150 active
HEK293 viability: Secondary Assay for Inhibitors of Human Galactokinase (GALK): HEK-293 Cell Viability Assay | shares compounds with Pol eta inh-1 | HEK-293 viability, ATP luminescence (CellTiter-Glo), 24/48 h | Potency, µM (top dose mostly 46.1 µM), inactives show top-dose activity change, negative = cytotoxicity, usual class: inhibitors | 10% of 170 active | AID 2547, 2010; note: potency is the fitted concentration of half-maximal effect; % is set by controls: 0 for no effect and ±100 for the full control effect
Pol kappa inh-2: qHTS for Inhibitors of Polymerase Kappa: Confirmatory Assay for Cherry-picked Compounds. Potency, µM, actives largely listed as inhibitors. AID 720501, 2013. purified Pol-kappa, fluorescent strand-displacement substrate. shares compounds with Pol eta inh-1. 76% of 920 active; note: potency is the fitted concentration of half-maximal effect
Pol eta inh-2: qHTS for Inhibitors of Polymerase Eta: Confirmatory Assay for Cherry-picked Compounds. 64% of 2,600 active. shares compounds with Pol eta inh-1. Potency, µM, usual class: inhibitors. AID 720502, 2013. Pol eta primer extension, TAMRA/BHQ fluorescence, 10 min; note: potency is the fitted concentration of half-maximal effect
* marks the source's active call; other numbers are inactive results; [ ] = remark or other dose. Unless noted, calls come from the whole dose curve; as a rule, active = well fitted curve in the direction sought with a large enough effect; inconclusive = small, poorly fitted or top-dose-only effect, or another doubt; inactive = no such curve, though single readings can be large; an effect the other way counts as inactive or inconclusive.

COc1ccc(C2=Nn3c(nnc3-c3ccccc3OC)SC2)cc1O[C@H]1CCOC1 was read as Pol kappa inh-2 2.7*.
NS(=O)(=O)c1ccc(NC(=S)NC(=O)/C=C/c2ccco2)cc1 was read as Pol eta inh-1 32µM*, PI5P4Ka inh -22, Pol iota inh inconclusive, Pol kappa inh-1 inconclusive, WRN inhibitor -13%[11.6 µM], Pol beta inh inconclusive, Pol kappa inh-2 38* and Pol eta inh-2 inconclusive.
Screening Cc1ccccc1CSc1cn(CC(=O)N2CCCC2)c2ccccc12 returned Pol eta inh-1 -16%, Pol iota inh 5%, Pol kappa inh-1 -3% and Pol beta inh 1%.
`CC(=O)Oc1cc(C(=O)OCC(=O)NC23CC4CC(CC(C4)C2)C3)cc(OC(C)=O)c1OC(C)=O` gave Pol eta inh-1 3.2µM*, PI5P4Ka inh inconclusive, Pol iota inh inconclusive, Pol kappa inh-1 18µM*, WRN inhibitor 14µM*, Pol kappa inh-2 8.4* and Pol eta inh-2 9.5*.
For CCS(=O)(=O)C1=NN2C(=N)/C(=C\c3ccc(OC(=O)c4ccco4)c(Br)c3)C(=O)N=C2S1 the results were Pol beta inh 89µM*, GALK confirm 30µM*, GALK redox cs 0% and HEK293 viability -10%.
`CC1=NN(c2ccccc2)C(=O)/C1=C/c1ccc(-c2ccc(C)c(C(=O)O)c2)o1` gave Pol eta inh-1 25µM*, PI5P4Ka inh -18, Pol iota inh inconclusive, Pol kappa inh-1 -15%, WRN inhibitor inconclusive and Pol eta inh-2 inconclusive.
For O=C(NC1(O)C(=O)c2ccccc2C1=O)c1ccc(C(F)(F)F)cc1 the results were Pol eta inh-1 45µM*, PI5P4Ka inh 5, Pol iota inh 1.8µM*, Pol kappa inh-1 -15%, WRN inhibitor inconclusive, Pol beta inh 34%, GALK confirm 19µM*, GALK redox cs 11µM*, HEK293 viability -7% and Pol eta inh-2 inconclusive.
Screening Cn1cc(S(=O)(=O)N2CCCCC2)cc1C(=O)Nc1ccc(OC(F)(F)F)cc1 returned Pol eta inh-1 -10%, Pol iota inh 12%, Pol kappa inh-1 -14%[60.1 µM] and Pol beta inh 2%.
Screening CN(C)c1ccc(NC(=O)CSCc2nc3c(nnn3Cc3ccc(F)cc3)c(=O)[nH]2)cc1 returned Pol eta inh-1 50µM*, Pol iota inh 28µM*, Pol kappa inh-1 inconclusive, WRN inhibitor -32%[57.1 µM], Pol beta inh 28µM* and Pol eta inh-2 inconclusive.
Cc1ccc(N=C2NC(=O)/C(=C/C=C/c3ccco3)S2)cc1 was read as Pol eta inh-1 10µM*, PI5P4Ka inh -78*, Pol iota inh 3.2µM*, Pol kappa inh-1 20µM*, WRN inhibitor 35µM*, Pol beta inh 22µM* and Pol eta inh-2 67*.
`Cc1nn(-c2ccccc2)c(C)c1/C=C/C(=O)OCC(=O)Nc1ccc(C(N)=O)cc1` gave Pol eta inh-1 3%, PI5P4Ka inh 4, Pol iota inh inconclusive, Pol kappa inh-1 -9% and WRN inhibitor -5%.
`O=C(Nc1c(C(=O)N2CCN(c3ccccc3F)CC2)oc2ccccc12)c1cccc(F)c1` gave Pol eta inh-1 -9%, Pol iota inh 10%, Pol kappa inh-1 -1% and Pol beta inh -5%.
COc1cccc(C(=O)NCC2OCCc3ccccc32)c1 (stereo not given) was read as Pol eta inh-1 -4%, Pol iota inh -2%, Pol kappa inh-1 -14% and Pol beta inh 19%.
`CC(C)(C)c1ccc(C(=O)NC2(C(F)(F)F)C(=O)Nc3c2c(=O)[nH]c(=O)n3-c2ccccc2)cc1` (stereo not given) gave Pol eta inh-1 -12%, Pol iota inh 1%, Pol kappa inh-1 0% and Pol beta inh 26%.
For CCN1/C(=C/c2ccc3cc(C)ccc3[n+]2CC)Sc2ccccc21 the results were Pol eta inh-1 inconclusive, PI5P4Ka inh -6, Pol iota inh inconclusive, Pol kappa inh-1 -34%, WRN inhibitor inconclusive and Pol beta inh inconclusive.
`O=C(COc1ccc(F)cc1)Nc1nc(-c2cccnc2)cs1` gave Pol eta inh-1 35µM*, PI5P4Ka inh inconclusive, WRN inhibitor -16% and Pol eta inh-2 inconclusive.
CCOC(=O)c1cc2c(=O)n3cccc(C)c3nc2n(Cc2ccco2)c1=NC(=O)c1cccnc1 was read as Pol eta inh-1 20µM*, PI5P4Ka inh -30, Pol iota inh inconclusive, Pol kappa inh-1 inconclusive, WRN inhibitor inconclusive, Pol beta inh 35µM* and Pol eta inh-2 inconclusive.

Bioassay records (PubChem)
